# Results reported in PubChem BioAssay (NCATS).
# Records with an inconclusive call do not appear. A number with no mark means an inactive call. Calls of active or inactive are those of the source. Calls come from the whole dose curve; as a rule, active = well fitted inhibition curve with a large enough effect; inconclusive = small, poorly fitted or top-dose-only effect; inactive = flat fitted curve, though single readings scatter.
# What was measured:
# Test in all cases: qHTS profiling for inhibitors of Plasmodium falciparum proliferation (AID 504749); note: nearly all actives have a fitted effect of over 60% in size
# Details in all cases: P. falciparum in erythrocytes, SYBR Green DNA, 72 h; series mostly up to 28.7 µM
# CP256 = system: CP256
# In short: (§1)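 Three-day growth assay of blood-stage parasites in erythrocytes (0.3% parasitemia, 2.5% hematocrit) at 37 C, 5% CO2, quantified by SYBR Green DNA staining after overnight detergent lysis.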
# CP260 = system: CP260
# In short: as §1
# CP262 = system: CP262
# In short: as §1
# CP265 = system: CP265
# In short: as §1
# CP269 = system: CP269
# In short: as §1
# CP286 = system: CP286
# In short: as §1
# CP297 = system: CP297
# In short: as §1
# CP335 = system: CP335
# In short: as §1
# DFO2036 = system: DFO2036
# In short: as §1
# DIV14 = system: DIV14
# In short: as §1
# DIV17 = system: DIV17
# In short: as §1
# Dd2 = system: Dd2
# In short: as §1
# ECU = system: ECU
# In short: as §1
# FAB9 = system: FAB9
# In short: as §1
# GB4 = system: GB4
# In short: as §1
# ICS = system: ICS
# In short: as §1
# JCK = system: JCK
# In short: as §1
# N140 = system: N140
# In short: as §1
# P93_24 = system: P93_24
# In short: as §1
# P94_40 = system: P94_40
# In short: as §1
# PC49 = system: PC49
# In short: as §1
# SC27B = system: SC27B
# In short: as §1
# TAB109 = system: TAB109
# In short: as §1
# TAB113 = system: TAB113
# In short: as §1
# TAB165 = system: TAB165
# In short: as §1
# W2 = system: W2
# In short: as §1
# Potency is the fitted concentration of half-maximal effect.
compound,measurement,setting,value
C=C[C@]1(C)C[C@@H](OC(=O)CSCCN(CC)CC)[C@]2(C)C(C)CC[C@]3(CCC(=O)[C@H]32)[C@@H](C)[C@@H]1O (stereo partly specified),Potency,CP256,8.91 µM (active)
same,Potency,CP260,5.62 µM (active)
same,Potency,CP262,inactive
same,Potency,CP265,8.91 µM (active)
same,Potency,CP269,6.75 µM (active)
same,Potency,CP286,3.55 µM (active)
same,Potency,CP297,6.75 µM (active)
same,Potency,CP335,5.36 µM (active)
same,Potency,DFO2036,10 µM (active)
same,Potency,DIV14,15.1 µM (active)
same,Potency,DIV17,13.5 µM (active)
same,Potency,Dd2,3.16 µM (active)
same,Potency,ECU,12.6 µM (active)
same,Potency,FAB9,inactive
same,Potency,GB4,6.75 µM (active)
same,Potency,ICS,3.98 µM (active)
same,Potency,JCK,inactive
same,Potency,N140,8.91 µM (active)
same,Potency,P93_24,5.01 µM (active)
same,Potency,P94_40,4.47 µM (active)
same,Potency,PC49,inactive
same,Potency,SC27B,7.94 µM (active)
same,Potency,TAB109,3.98 µM (active)
same,Potency,TAB113,11.2 µM (active)
same,Potency,TAB165,7.08 µM (active)
same,Potency,W2,2.13 µM (active)
